Assay outcomes as filed in PubChem BioAssay.
Compounds with a hit are over-represented: about 2.1% of the library has one in this group of screens.
FUS suppressor = rescues growth of FUS-expressing yeast; AID 1347120; S. cerevisiae FUS-expressing, growth rescue, OD600, 24 h; Potency, µM (top dose mostly 76.6 µM), actives largely listed as activators; 390,000 tested, 0.24% active;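 also: plate controls were DMSO vehicle for no effect and reference control for full effect; nearly all actives have a fitted effect of over 55% in size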
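Yeast expressing FUS under galactose induction, OD 0.005 in 2% galactose medium; compounds in a dilution series, 24 h at 30C. Growth rescue by absorbance at 600 nm; CP55940 positive control, DMSO negative.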
Abeta rescue = A-beta toxicity reversal in yeast. yeast expressing A-beta42, growth rescue, OD600, 48 h; response scale: 0% DMSO, 100% iron-clioquinol control. Potency, µM (series often up to 46.1 µM), actives largely listed as activators. 410,000 tested, 0.063% active; also: nearly all actives have a fitted effect of over 55% in size
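Yeast growth medium received pinned compounds, then yeast cells expressing toxic A-beta were added; plates incubated at 30 C for 48 hr. Growth read as absorbance at 600 nm, normalized to DMSO and equimolar FeCl3 plus clioquinol controls.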
TDP43 rescue = rescues yeast growth from TDP-43 toxicity. TDP-43 expressing yeast growth rescue, BacTiter-Glo, 24 h. Potency, µM (top dose mostly 46.1 µM), inactives show at the top dose growth rescue (activation), actives largely listed as activators. 410,000 tested, 1.8% active. AID 652104; also: % of control where 0% means no effect; nearly all actives have a fitted effect of over 50% in size
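Readout is BacTiter-Glo luminescence of cell growth, so inhibitors register as activators. TDP-43-expressing yeast at OD600=0.02 in galactose medium, after raffinose pregrowth to mid-log, were incubated with compound for 24 hr at 30 deg C.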
aSyn yeast inh = alpha-synuclein toxicity inhibition in yeast | Yeast expressing alpha-synuclein, growth rescue, BacTiter-Glo, 24 h | Potency, µM (highest dose often 46.1 µM), for inactives: at the highest dose growth rescue (activation), most hits filed as activators | 370,000 tested, 0.14% active | AID 652106; also: % of control where 0% means no effect; nearly all actives have a fitted effect of over 65% in size
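Readout is rescue of growth in alpha-synuclein-expressing yeast, so inhibitors of toxicity appear as activators. Growth after 24 hr at 30 deg C in galactose medium is quantified by luminescence.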
* hit, by the source's call; i = inactive; ? = inconclusive; . = no result given; [ ] = dose if it differs, or a comment. Calls follow the shape of the dose curve; as a rule, active = well fitted curve in the direction sought with a large enough effect; inconclusive = small, poorly fitted or top-dose-only effect, or another doubt; inactive = no such curve, though single readings can be large; an effect the other way counts as inactive or inconclusive. Potency is read from the fitted curve at half-maximal effect.

SMILES	FUS suppressor	Abeta rescue	TDP43 rescue	aSyn yeast inh
Cc1cccc(Nc2nc3ccccc3s2)c1C	i	?	11µM*	-7%
Cc1ccc(-n2c(SCc3nc(-c4ccc(Cl)cc4)no3)nnc2-c2ccncc2)cc1	?	i	35µM*	.
COc1cc(F)ccc1-c1csc(C(O)c2ccc(F)cc2)n1 (stereo not drawn)	i	?	?	0%
CCOC(=O)C1CCCN(S(=O)(=O)c2ccc(N3CCCCS3(=O)=O)cc2)C1 (stereo not drawn)	i	i	7%[9.22 µM]	.
Cc1cc2ccc(Cl)nc2nc1C	.	.	.	-1%
O=C(CSc1ccc(-c2ccccn2)nn1)NCc1ccc(F)cc1	?	i	16µM*	-16%
COc1cc(C(O)c2nc(-c3cc4ccccc4o3)cs2)ccc1F (stereo not drawn)	i	?	17%	-17%
O=C(/C=C/c1ccc(Cl)cc1Cl)c1nc2ccccc2[nH]1	i	i	11µM*	25%
COc1cccc(NC(=S)NC(Cc2ccccc2)c2ccccc2)c1 (stereo not drawn)	i	?	11µM*	27%
COC(=O)[C@]12C[C@H](CC(=O)NCc3ccccc3)C(=O)N(Cc3ccc(Cl)cc3Cl)C1=C[C@H](C1CCCC1)O[C@@H]2C	i	.	.	.
CCCCCCn1c(=O)n2n(c1=O)[C@@H]1CN(S(=O)(=O)c3ccc(C)cc3)C[C@]1(O)[C@@H](OC(=O)NCc1ccc(OC)c(OC)c1)C2	22µM*	i	0%	11%
CCOc1ccccc1NC(=S)Nc1ncccc1C	.	i	14µM*	-11%
CCc1nc(Nc2ccccc2OC)c2oc3ccccc3c2n1	i	i	13µM*	-2%
Cc1cccc(OCCN2CSC(=S)N(C)C2)c1	i	i	22%	-8%
COc1ccc(/C=C/C(=O)c2ccc[nH]2)cc1OC	i	i	?	17%
COc1ccc(CC(=O)Nc2ccc3nc(Nc4cccc(Cl)c4)cc(C)c3c2)cc1	?	i	?	.
Clc1ccc(Oc2nnnn2-c2ccccc2)cc1	i	i	11µM*	-3%
Cc1cccc(N2CCN(C(=O)CCCn3ncn4c(cc5occc54)c3=O)CC2)c1C	i	i	16µM*	.
COc1ccc(S(=O)(=O)N2CCOC23CCN(C(=O)c2c(F)cccc2Cl)CC3)cc1	i	?	18µM*	3%
CC(C)CNC(=O)CSc1ccc(S(=O)(=O)N(C)C2CCCCC2)cn1	i	i	8%	11%
COC(=O)c1cc(C(=O)OCC(=O)Nc2ccccc2OC(F)F)cc([N+](=O)[O-])c1	i	i	22µM*	15%
C#CCOCCOCCOCCNc1nc(N2CCN(C(=O)CCCCCCCCCCNC(=O)[C@H](CO)n3cc(CCCSC)nn3)CC2)nc(N2CCN(C(=O)CCCCCCCCCCNC(=O)[C@H](CCCN=C(N)N)n3cc(C[C@@H](C)CC)nn3)CC2)n1	8.9µM*	i	-8%	-32%
O=S(=O)(c1ccc(C(F)(F)F)cc1)N1CCN(c2nc(-c3ccccc3)nc3ccccc23)CC1	.	.	.	4%
O=S(=O)(c1ccc(Br)cc1)N1CCN(c2nc(-c3cccs3)nc3ccccc23)CC1	.	.	.	2%
Cn1cc(C(=O)CCl)c2ccccc21	i	i	16µM*	-22%
SMILES	FUS suppressor	Abeta rescue	TDP43 rescue	aSyn yeast inh
O=C(NC(=S)Nc1cccc2cccnc12)c1ccccc1	i	i	15%	0%
CCOC(=O)c1cccc(NS(=O)(=O)c2cc3c(cc2C)NC(=O)CO3)c1	i	i	22%[9.22 µM]	.
COc1ccc(CN2C(=O)N(c3ccccc3)C(=O)C2c2ccccc2)cc1COc1ccc(NC(C)=O)cc1 (stereo not drawn)	.	.	.	0%
COc1ccc(CNC(=O)CSc2nc(-c3ccc(OC)c(OC)c3)cc(C(F)(F)F)n2)cc1	i	i	11%	.
Cc1ccc(C(C)NC(=S)NC2CCCCC2)c(C)c1 (stereo not drawn)	i	11µM*	20%	-25%
CC(O)(c1cccc(F)c1)c1nc(-c2cccc(C(=O)O)c2)cs1 (stereo not drawn)	i	i	35µM*	7%
